Results taken from PubChem BioAssay (NCI).
About 83,000 compounds went through this panel and 20% of them were active in at least one assay; those are over-represented in the sample as a whole.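 96-well plates, one dose, 48 hours. Percent growth reported; active if below 10.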 A number with no mark means an inactive call. The source made the active and inactive calls.

How the values were obtained:
Experiment in all cases: NCI-60 one-dose screen, 48 h (100 = growth as untreated, 0 = no growth, -100 = all killed)
Settings in all cases: 10 µM
[1] = test system: HT29 colon
[2] = test system: SNB-75 CNS
[3] = test system: SNB-19 CNS
[4] = test system: U251 CNS
[5] = test system: PC-3 prostate
[6] = test system: SK-MEL-5 melanoma
[7] = test system: UACC-62 melanoma
[8] = test system: LOX IMVI melanoma
[9] = test system: SK-MEL-28 melanoma
[10] = test system: SK-MEL-2 melanoma

SMILES: Cc1ccc(Nc2cc(C)nc(NCCCNc3ccnc4cc(Cl)ccc34)n2)cc1
- growth [1]: -87.2% (active)
- growth [2]: -98.5% (active)
- growth [3]: -24.9% (active)
- growth [4]: -99.2% (active)
- growth [5]: -38.4% (active)
- growth [6]: -100% (active)
- growth [7]: -92.9% (active)
- growth [8]: -82.7% (active)
- growth [9]: -100% (active)
- growth [10]: -97% (active)

SMILES: COc1cc(NC(=O)CCSc2nc3ccc(Cl)cc3c(=O)n2Cc2ccccc2)cc(OC)c1OC
- growth [1]: 76.2%
- growth [2]: 36.6%
- growth [3]: 92.1%
- growth [4]: 70.2%
- growth [5]: 43.4%
- growth [6]: 74.8%
- growth [7]: 53.4%
- growth [8]: 91.1%
- growth [9]: 70.7%
- growth [10]: 73.7%

SMILES: COc1ccc(C2CC(c3ccc(N(C)C)cc3)=NN2c2ccc(S(N)(=O)=O)cc2)cc1 (stereo not given)
- growth [1]: 29.6%
- growth [2]: 69.6%
- growth [3]: 66.6%
- growth [4]: 26.6%
- growth [5]: 18.9%
- growth [6]: 69.4%
- growth [7]: 62.3%
- growth [8]: 54.9%
- growth [9]: 86.3%
- growth [10]: 79.7%

SMILES: CC(=O)[C@H]1CC[C@H]2[C@@H]3CCC4=CC(=O)C=C[C@]4(C)[C@H]3CC[C@]12C
- growth [1]: 96.2%
- growth [2]: 90.3%
- growth [3]: 114%
- growth [4]: 95.1%
- growth [5]: 87.7%
- growth [6]: 82.5%
- growth [7]: 80.3%
- growth [8]: 88.6%
- growth [9]: 109%
- growth [10]: 102%

SMILES: O=C(Nc1ccncc1)C(=O)c1cn(S(=O)(=O)c2cccc(Cl)c2)c2ccccc12
- growth [1]: 29%
- growth [2]: 85.3%
- growth [3]: 89.8%
- growth [4]: 61.2%
- growth [5]: 72.4%
- growth [6]: 51.7%
- growth [7]: 61.2%
- growth [8]: 44.6%
- growth [9]: 86.5%
- growth [10]: 57.7%

SMILES: N=C(N)c1ccc(-c2ccc(-c3cccs3)s2)cc1
- growth [1]: -53.8% (active)
- growth [2]: 70.9%
- growth [3]: 109%
- growth [4]: -48.5% (active)
- growth [5]: 78%
- growth [6]: 31.4%
- growth [7]: 40.4%
- growth [8]: -81.7% (active)
- growth [9]: 37.7%
- growth [10]: 99%

SMILES: C[N+](C)(C)c1ncnc2nc[nH]c12
- growth [1]: 104%
- growth [2]: 70%
- growth [3]: 94.9%
- growth [4]: 93.9%
- growth [5]: 115%
- growth [6]: 85.4%
- growth [7]: 90.4%
- growth [8]: 90.4%
- growth [9]: 108%
- growth [10]: 75.8%

SMILES: CC(=O)O[C@]1(C)CC[C@H]2[C@H](CNCCc3ccc(Cl)cc3)C(=O)O[C@@H]2C2=C(C)C(=O)C[C@H]21
- growth [1]: 90%
- growth [2]: 64.1%
- growth [3]: 79.4%
- growth [4]: 91.3%
- growth [5]: 86.9%
- growth [6]: 92.2%
- growth [7]: 97.9%
- growth [8]: 90.6%
- growth [9]: 101%
- growth [10]: 114%

SMILES: CC(=O)/C(=C/c1ccccc1)C(=O)CC(C)C
- growth [1]: 74.4%
- growth [2]: 91.4%
- growth [3]: 106%
- growth [4]: 63.6%
- growth [5]: 83.7%
- growth [6]: 88.1%
- growth [7]: 92.4%
- growth [8]: -23% (active)
- growth [9]: 95.6%
- growth [10]: 109%
